Assay results as given in PubChem BioAssay (NCI).
Where “and” joins values, the source holds several entries; their conditions need not be identical. Identical values can stand only once. About 83,000 compounds went through this panel and 20% of them were active in at least one assay; those are over-represented in the sample as a whole.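 Plates (96-well) were seeded with cells, treated with compound at one concentration, and incubated for 48 hours before percent growth was determined.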 Calls of active or inactive are those of the source. The calls were made as follows: active = growth percent below 10; inactive = the rest.

What was measured:
Assay in all cases: NCI-60 one-dose screen, 48 h (100 = growth as untreated, 0 = no growth, -100 = all killed)
Conditions in all cases: 10 µM unless noted
[1] = test system: NCI-H23 lung
[2] = test system: NCI-H226 lung
[3] = test system: NCI-H322M lung
[4] = test system: HOP-62 NSCLC
[5] = test system: HOP-92 NSCLC
[6] = test system: NCI-H522 lung
[7] = test system: A549/ATCC NSCLC
[8] = test system: 786-0 renal
[9] = test system: COLO 205 colon
[10] = test system: DU-145 prostate
[11] = test system: K-562 leukemia
[12] = test system: MALME-3M melanoma
[13] = test system: MDA-MB-231 breast
[14] = test system: RXF 393 renal
[15] = test system: SF-268 CNS
[16] = test system: SF-295 CNS
[17] = test system: SF-539 CNS
[18] = test system: UACC-257 melanoma
[19] = test system: M14 melanoma

Row | Compound | growth [1] | growth [2] | growth [3] | growth [4] | growth [5] | growth [6] | growth [7] | growth [8] | growth [9] | growth [10] | growth [11] | growth [12] | growth [13] | growth [14] | growth [15] | growth [16] | growth [17] | growth [18] | growth [19]
1 | O=C(O)c1ccc2c3c(ncnc13)-c1ccccc1C2=O | -76.7% (active) | 52.4% (inactive) | 23.7% (inactive) | 12.3% (inactive) | 81% (inactive) | 77.7% (inactive) | -6.25% (active) | 84.5% (inactive) | 54.7% (inactive) | -100% (active) | 74.5% (inactive) | -68.6% (active) | 89.6% (inactive) | 73.5% (inactive) | 90% (inactive) | 62.3% (inactive) | 63.1% (inactive) | 37.8% (inactive) | -59% (active)
2 | CC1(C)CC([P+](c2ccccc2)(c2ccccc2)c2ccccc2)=NN1 | 28.1% (inactive) | 53.1% (inactive) | 81.1% (inactive) | 76.6% (inactive) | -1.14% (active) | 27.4% (inactive) | 37.1% (inactive) | 80.4% (inactive) | -49.9% (active) | 49.6% (inactive) | 9.92% (active) | 21.2% (inactive) | 65.4% (inactive) | 59.6% (inactive) | 41.1% (inactive) | 53.2% (inactive) | 51% (inactive) | 2.89% (active) | 71.9% (inactive)
3 | CN1c2ccccc2C(C)(C)C12C=Cc1cc(O)ccc1O2 (stereo not given) | 52.3% (inactive) | 89% (inactive) | 109% (inactive) | 82.8% (inactive) | -6.47% (active) | -15.6% (active) | 75.2% (inactive) | 87.1% (inactive) | 78.2% (inactive) | 52.1% (inactive) | 12% (inactive) | 69.1% (inactive) | 60.9% (inactive) | 57.1% (inactive) | 15.4% (inactive) | 55.9% (inactive) | 25.8% (inactive) | 56.7% (inactive) | 17.9% (inactive)
4 | O=C(Nc1ccccc1)c1cc(Cl)ccc1O | 53% (inactive) | 74% (inactive) | 83.1% (inactive) | 63.5% (inactive) | 14.5% (inactive) | 10.3% (inactive) | 33.7% (inactive) | 59.7% (inactive) | 109% (inactive) | 83.7% (inactive) | 33.8% (inactive) | 40.3% (inactive) | 70.6% (inactive) | 79.9% (inactive) | 66.5% (inactive) | 73.1% (inactive) | 53.2% (inactive) | 14.9% (inactive) | 50.9% (inactive)
5 | O=C1C2=C(Nc3cc([N+](=O)[O-])ccc3N2)OC1c1c2ccccc2cc2ccccc12 (stereo not given) | 51.7% (inactive) | 82.9% (inactive) | 71.8% (inactive) | 88% (inactive) | 44.1% (inactive) | 24% (inactive) | 71.1% (inactive) | 48.3% (inactive) | 118% (inactive) | 74.6% (inactive) | 21.6% (inactive) | 97.9% (inactive) | 65.8% (inactive) | 65.1% (inactive) | 33.2% (inactive) | 57.5% (inactive) | 58.8% (inactive) | 74.4% (inactive) | 70.1% (inactive)
6 | COC(=O)Nc1nc2ccc(C(=O)c3ccccc3)cc2[nH]1 | 33.8% (inactive) and 19.3% (inactive) and 32.4% (inactive) | 50.9% (inactive) and 80.4% (inactive) and 109% (inactive) | 56.9% (inactive) and 66.1% (inactive) and 44.1% (inactive) | 30.4% (inactive) and 21.9% (inactive) and 49.2% (inactive) | 65.7% (inactive) and 41.8% (inactive) and 35.3% (inactive) | -11.7% (active) and -16.9% (active) and -32.5% (active) | 20.8% (inactive) and 22.2% (inactive) and 17.2% (inactive) | 19.8% (inactive) and 23.6% (inactive) and 31.9% (inactive) | – | 26.8% (inactive) and -20.2% (active) and -19.3% (active) | 6.5% (active) and 4.72% (active) and 4.39% (active) | 26.5% (inactive) and 58.6% (inactive) and 54.1% (inactive) | 51.3% (inactive) and 25.5% (inactive) and 38% (inactive) | -12.3% (active) and -5.96% (active) | 53.7% (inactive) and 21.3% (inactive) and 27.4% (inactive) | 0.877% (active) and -10.3% (active) and -13.1% (active) | 2.99% (active) and -28.1% (active) and -34% (active) | 61% (inactive) and 77.2% (inactive) and 69.8% (inactive) | -24.2% (active) and 0.911% (active) and 20.7% (inactive)
7 | Cc1ccnc2c1ccc1c(C)ccnc12 | 21.7% (inactive) | 17.4% (inactive) | 19% (inactive) | 6.08% (active) | 44.7% (inactive) | 11.8% (inactive) | 8.87% (active) | 6.29% (active) | – | 27.4% (inactive) | 12% (inactive) | 19.1% (inactive) | 31.9% (inactive) | 26.2% (inactive) | 22.8% (inactive) | 18.3% (inactive) | -3.71% (active) | 2.29% (active) | -11.5% (active)
8 | COc1ccccc1OC(=O)Oc1ccccc1OC | 101% (inactive) and 95.5% (inactive) | 99.7% (inactive) and 106% (inactive) | 94.3% (inactive) and 99.5% (inactive) | 120% (inactive) and 100% (inactive) | 108% (inactive) and -0.941% (active) | 85.3% (inactive) and 92.5% (inactive) | 90.1% (inactive) and 109% (inactive) | 103% (inactive) and 96.6% (inactive) | 123% (inactive) and 104% (inactive) | 112% (inactive) and 96% (inactive) | 125% (inactive) and 104% (inactive) | 94.8% (inactive) and 98.5% (inactive) | 103% (inactive) and 107% (inactive) | 102% (inactive) and 113% (inactive) | 111% (inactive) and 94.9% (inactive) | 106% (inactive) and 103% (inactive) | 121% (inactive) and 103% (inactive) | 97.6% (inactive) and 115% (inactive) | 103% (inactive) and 99.7% (inactive)
9 | Cc1cc(N)c2ccccc2[n+]1CCCCCCCCCC[n+]1c(C)cc(N)c2ccccc21 | 5.83% (active) and -29.4% (active) | 13.8% (inactive) and 31.5% (inactive) | 11.2% (inactive) and 41.8% (inactive) | 16.3% (inactive) and 25.4% (inactive) | -22.2% (active) and 7.42% (active) | -8.65% (active) and -8.09% (active) | 29.9% (inactive) and -17% (active) | 18.7% (inactive) and 20.8% (inactive) | -50.2% (active) and -45.7% (active) | 31.3% (inactive) and -73.8% (active) | -7.04% (active) and -39.8% (active) | -15.7% (active) and 10.5% (inactive) | 18.9% (inactive) and 1.88% (active) | -30.2% (active) | 23.2% (inactive) and 27.9% (inactive) | -45.6% (active) and 8.47% (active) | -8.43% (active) and -37.4% (active) | 33.5% (inactive) and 5.36% (active) | 3.53% (active)
10 | CNC(=O)N/N=C/c1ccc([N+](=O)[O-])o1 | 101% (inactive) | 104% (inactive) | 88.7% (inactive) | 102% (inactive) | 101% (inactive) | 85.2% (inactive) | 82.3% (inactive) | 111% (inactive) | – | 104% (inactive) | 96.5% (inactive) | 112% (inactive) | 97.6% (inactive) | 115% (inactive) | 94.2% (inactive) | 107% (inactive) | 110% (inactive) | 87.8% (inactive) | 102% (inactive)
11 | Cc1ccc(NS(=O)(=O)c2ccc(C)cc2)cc1 | 100% (inactive) and 98.2% (inactive) | 95.9% (inactive) and 88.6% (inactive) | 102% (inactive) and 91.5% (inactive) | 98.5% (inactive) and 92.7% (inactive) | 100% (inactive) and 96.7% (inactive) | 97.9% (inactive) and 77.9% (inactive) | 88.1% (inactive) and 107% (inactive) | 100% (inactive) and 99.3% (inactive) | 111% (inactive) and 103% (inactive) | 101% (inactive) and 104% (inactive) | 85.7% (inactive) and 101% (inactive) | 105% (inactive) and 101% (inactive) | 103% (inactive) and 107% (inactive) | 103% (inactive) and 96.1% (inactive) | 97.8% (inactive) and 93.1% (inactive) | 95.5% (inactive) and 93.4% (inactive) | 111% (inactive) and 101% (inactive) | 89.8% (inactive) and 77.2% (inactive) | 98% (inactive) and 99.2% (inactive)
12 | CCC(CC)COC(=O)c1ccc(O)c(O)c1 | 81% (inactive) | 63.9% (inactive) | 85.3% (inactive) | 50.3% (inactive) | 31.1% (inactive) | -5.6% (active) | 52% (inactive) | 78.5% (inactive) | 95.7% (inactive) | 73.4% (inactive) | 102% (inactive) | 54.8% (inactive) | 48.9% (inactive) | 65.7% (inactive) | 57.8% (inactive) | 90.1% (inactive) | 34% (inactive) | 86.4% (inactive) | 86.1% (inactive)
13 | CCCCCCC(C)c1ccccc1O (stereo not given) (tested in a mixture with another compound) | 90.2% (inactive) | 109% (inactive) | 117% (inactive) | 99% (inactive) | 69.1% (inactive) | 105% (inactive) | 100% (inactive) | – | – | 116% (inactive) | 106% (inactive) | 106% (inactive) | 104% (inactive) | 113% (inactive) | 112% (inactive) | 116% (inactive) | 99.3% (inactive) | 117% (inactive) | 111% (inactive)
14 | CN=C(N)N/N=C(\C)c1ccc2c(c1)Cc1cc(/C(C)=N/NC(N)=NC)ccc1-2 | -56.6% (active) | -61.2% (active) | -1.93% (active) | -82.7% (active) | 13.5% (inactive) | -35% (active) | -17.6% (active) | -49.7% (active) | – | -35.5% (active) | -7.26% (active) | -65.5% (active) | -33.8% (active) | -21.2% (active) | -61% (active) | -28.1% (active) | -89% (active) | 56.5% (inactive) | -85.7% (active)
